{"source": "PubChem BioAssay AID1645870", "about": "(National Center for Advancing Translational Sciences (NCATS), 2021)", "note": "Values joined by “and” are separate entries in the source; they are usually repeats but may differ in a detail not shown here. Identical values can stand only once. Out of some 59,000 compounds screened, about 1,500 (2.5%) were called active. A call without a number means that no potency is given here. Inconclusive results (about 10%) are left out. This is one part of a sample in which actives are shown more often than they occur. Calls come from the whole dose curve; as a rule, active = well fitted inhibition curve with a large enough effect; inconclusive = small, poorly fitted or top-dose-only effect; inactive = flat fitted curve, though single readings scatter. Some compounds were tested as several samples or in several runs, with calls that do not always agree. Potency is the fitted concentration of half-maximal effect.", "data": [{"target": "N-terminal Xaa-Pro-Lys N-methyltransferase 1 (Homo sapiens) (UniProt Q9BV86)", "sequence (Q9BV86 whole entry, looked up)": "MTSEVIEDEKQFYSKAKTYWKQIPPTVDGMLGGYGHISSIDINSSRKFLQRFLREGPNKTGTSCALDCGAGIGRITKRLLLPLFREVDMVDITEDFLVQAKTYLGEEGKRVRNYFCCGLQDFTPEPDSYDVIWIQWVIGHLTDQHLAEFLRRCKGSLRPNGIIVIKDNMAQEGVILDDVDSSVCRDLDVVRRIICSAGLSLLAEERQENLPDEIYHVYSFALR", "assay": "Primary qHTS for Inhibitors of N-terminal methyltransferase 1 (NTMT1): MTaseGlo Assay; note: nearly all actives have a fitted effect of over 65% in size", "conditions": "NTMT1 MTase-Glo SAH luminescence, purified enzyme; series mostly up to 114 µM", "description": "Assay Submitter (PI): Rong Huang Ph.D.\nPurdue University, West Lafayette, IN 47907\nThe N-terminal methytransferase 1 is the first methyltransferase that methylates protein alpha-N-amines and plays an important role in regulating cell mitosis, chromatin interactions and DNA repair. It is observed to be over-expressed in various cancer patient tissues like malignant melanoma and colorectal cancer tissues. Knockdown of NTMT1 in cancer cells causes cell mitotic defects and enhances sensitivity to DNA damaging chemotherapeutics. […] These critical cellular processes in which NTMT1 is implicated, coupled with emerging links to cellular dysfunction, strengthen the inference that NTMT1 is a compelling novel anticancer target. Progress have been made in understanding the molecular properties of NTMT1 and the biological consequences of protein alpha-N-terminal methylation, but there are no specific small molecule probes available for NTMT1 to fully characterize its MTase activity. To address this unmet need, a panel of assay is created and established to enable quantitative high-throughput screening (qHTS) for novel, potent, and selective small molecule NTMT1 inhibitors. Two orthogonal qHTS that use different reagents (ThioGlo vs. MTaseGlo) are developed for primary robotic screening against the NCATS chemical library of more than 400,000 small molecules. Identified inhibitors are reacquired, validated, and further characterized.\nMTaseGlo Assay is a luminescence screen that measure the activity of methyltransferases based on the reaction product S-adenosyl homocysteine (SAH). The substrate SAM is converted to SAH upon enzyme activation. MTase-Glo reagent and detection solution convert SAH to ATP and measure the light from the luciferase reaction.\nMaterials: NTMT1 enzyme, substrate SPKRIA, control peptide RCC1-6 is provided by the Huang laboratory.\nSEQUENCE No. (e.g., 1, 2, 3, etc.); […] (e.g., Cells, Incubation, Reagent, etc.); VALUE; DESCRIPTION\n1; Enzyme; 3 uL; Dispense enzyme mixture (final concentrations of 125 nM NTMT1 and 100 uM SAM) into Greiner 1536-well white / solid bottom assay plate (Greiner Bio One, Monroe, NC).\n2; Compounds; 23 nL; Compounds and controls were transferred via a Kalypsys Pin Tool (Wako USA) equipped with a 1536-slotted pin array (Wako Automation, Richmond, VA)\n3; Incubation; 15 min; Incubate at room temperature\n4; Substrate; 1 uL; Dispense 1 uL of substrate at final concentration of 1 uM. Buffer solution was dispensed in control wells. The assay plate was covered with metal lids.\n5; Incubation; 30 min; Incubate at room temperature, protected from lights.\n6; Reagent; 1 uL; Dispensed 5x MTase-Glo detection reagent (R) into the assay plate. The plate was covered with metal lids.\n7; Incubation; 30 min; Incubate the assay plates at room temperature in the dark to allow for SAH to be converted to ADP.\n8; Reagent; 5 uL; Dispense 5 uL of 1x MTase-Glo Detection Solution (R) to allow for ADP to be converted to ATP which was then detected with a luciferase reaction.\n9; Centrifuge; 15 sec; Centrifuge the assay plate for 15 seconds at 1000 RPM.\n10; Incubation; 30 min; Assay plates were incubation at room temperature in the dark.\n11; Detection; Luminescence; Plates were read on ViewLux detector (PerkinElmer). Data were normalized to no-enzyme (0% activity) and no-inhibitor (DMSO; 100%) controls, and the resulting percent inhibition data were fitted to a 4-parameter Hill equation using GraphPad Prism.", "values": [{"compound": "O=C(Nc1ccc(S(=O)(=O)N2CCC(c3nc4ccccc4s3)CC2)cc1)c1ccccc1F", "Potency": "inactive"}, {"compound": "COc1cc(F)c(S(=O)(=O)N2CCCN(S(=O)(=O)c3ccc(N)cc3)CC2)c(F)c1", "Potency": "inactive"}, {"compound": "Cc1cn(CCN2CCN(c3ccccc3-c3cc(C#N)cc(C(=O)NCCCN4CCCC4)c3)CC2)c2ccccc12", "Potency": "50.1 µM (active)"}, {"compound": "CCn1c(=O)c2cc(C(=O)NCCc3ccc(Cl)cc3)sc2c2ccccc21", "Potency": "inactive"}, {"compound": "CC(C)(C)NS(=O)(=O)c1cccc(Nc2nn3c(=O)c4ccccc4nc3s2)c1", "Potency": "inactive"}, {"compound": "N#Cc1c(N)nc(N)nc1N[C@H](c1nc2c(F)ccc(Cl)c2c(=O)n1-c1cccnc1)C1CC1", "Potency": "inactive"}, {"compound": "Cc1ccc(CNc2ccc(N3CCCCC3)cc2)cc1", "Potency": "inactive"}, {"compound": "O=C(C[C@H]1CC[C@@H](C(=O)Nc2ccc(S(=O)(=O)Nc3nccs3)cc2)C1)c1ccccc1", "Potency": "inactive"}, {"compound": "COc1cccc(C(=O)Nc2nnc(S(=O)(=O)N3CCOCC3)s2)c1", "Potency": "inactive"}, {"compound": "CCOC(=O)c1scc(-c2ccccc2)c1S(=O)(=O)Nc1ccccc1F", "Potency": "inactive"}, {"compound": "O=C(NCCc1nc2ccccc2n1CCOc1cccc(Br)c1)C1CCCCC1", "Potency": "inactive"}, {"compound": "COc1cccc(CNc2ccc(S(=O)(=O)Nc3cccs3)cc2)c1O", "Potency": "inactive"}, {"compound": "COc1ccc(C2Nc3ccccc3C(=O)N2Cc2ccc(Cl)cc2)cc1COc1ccc(NC(C)=O)cc1", "note": "(stereo not given)", "Potency": "inactive"}, {"compound": "O=C1COc2cc([S+](=O)([O-])Nc3ccc(Cl)c(Cl)c3)c(Cl)cc2N1", "activity change, negative = inhibition": "-15.7% [at 57.5 µM] (inactive)"}, {"compound": "CCNC(=O)C#Cc1ccc2c(C(=Nc3ccc(CN(C)C)cc3)c3ccccc3)c(O)[nH]c2c1", "Potency": "31.6 µM (active)"}, {"compound": "CC(C)(O)c1ccccc1CC[C@H](SCC1(CC(=O)O)CC1)c1cccc(/C=C/c2ccc3ccc(Cl)cc3n2)c1", "Potency": "inactive"}, {"compound": "Cc1cccc(C2N=C(Nc3nc4ccccc4o3)NC3=C2C(=O)CCC3)c1", "note": "(stereo not given)", "Potency": "inactive"}, {"compound": "Cc1cc(-c2nnc3n2CCCCC3)c(C)n1-c1ccc(C(F)(F)F)cc1", "Potency": "inactive"}, {"compound": "Cc1cc(NC(=O)Nc2nnc(-c3ccncc3)s2)ccc1Cl", "Potency": "inactive"}, {"compound": "Cc1cc(-c2nnc3n2CCCCC3)c(C)n1-c1cccc(Cl)c1", "Potency": "inactive"}, {"compound": "O=C1CCCC2=C1[C@@]1(CCC(c3ccccc3)C1)N=C(Nc1nc3ccccc3o1)N2", "note": "(stereo not given in full)", "Potency": "inactive"}, {"compound": "COc1ccc(OCC(=O)Nc2cccc(C(=O)OCc3cc(=O)n4nc(C)sc4n3)c2)cc1", "Potency": "50.1 µM (active)"}, {"compound": "Cc1cccc(C(=O)Nc2ccc(S(=O)(=O)N3CCCCC3c3cccnc3)cc2)c1", "note": "(stereo not given)", "Potency": "inactive"}, {"compound": "Fc1ccc(Cl)cc1-c1nc(Nc2ccncc2)c2nccnc2n1", "Potency": "inactive and 39.8 µM (active)"}, {"compound": "CCOc1ccccc1NC(=O)CN1CCN(S(=O)(=O)c2ccc(Br)cc2)CC1", "Potency": "inactive"}]}]}
